Shown is part of a subset that was picked to be rich in hits.
IL1B secr inh: inhibitors of inflammasome signaling (IL-1 beta secretion). hit rate 4.7% among 360,000. THP-1 LPS/ATP IL-1B secretion, AlphaLISA, 16 h; stronger effect = lower value. activity change, % at 57.5 µM; in the data active means activity change below about -50%; inconclusive means mostly about -30% to -49%
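Secreted IL-1B measured by AlphaLISA bead assay after 16 h compound exposure of THP-1 cells; compounds (final up to 57.5 uM) added 1 h before LPS (250 ng/mL) and ATP (1.25 mM) stimulation; lower signal means less secretion.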
HT1080-NT tox: kills 2HG-producing HT-1080-NT fibrosarcoma cells; HT-1080-NT fibrosarcoma viability, CellTiter-Glo ATP luminescence, 48 h; Potency, µM (titrated, usually from 46.1 µM), most hits filed as cytotoxic; hit rate 1.6% among 360,000; AID 686970;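 further: NT is the 2HG producing partner of a matched IDH1 knockdown line; nearly all actives have a fitted effect of over 55% in size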
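HT-1080-NT fibrosarcoma cells (2HG-overproducing), 750 cells/well in RPMI with 5% FBS, dosed after 2 h and incubated 48 h at 37C. CellTiter-Glo luminescence normalized to DMSO and no-cell wells; concentration-response curves fitted and classed.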
ALOX12 inh: ALOX12 (human) lipoxygenase inhibition | P18054 | purified 12hLO, xylenol orange hydroperoxide absorbance | Potency, µM (series often up to 108 µM), actives largely listed as inhibitors | hit rate 1.1% among 580,000 | AID 1671190
Target sequence (P18054 whole entry, looked up): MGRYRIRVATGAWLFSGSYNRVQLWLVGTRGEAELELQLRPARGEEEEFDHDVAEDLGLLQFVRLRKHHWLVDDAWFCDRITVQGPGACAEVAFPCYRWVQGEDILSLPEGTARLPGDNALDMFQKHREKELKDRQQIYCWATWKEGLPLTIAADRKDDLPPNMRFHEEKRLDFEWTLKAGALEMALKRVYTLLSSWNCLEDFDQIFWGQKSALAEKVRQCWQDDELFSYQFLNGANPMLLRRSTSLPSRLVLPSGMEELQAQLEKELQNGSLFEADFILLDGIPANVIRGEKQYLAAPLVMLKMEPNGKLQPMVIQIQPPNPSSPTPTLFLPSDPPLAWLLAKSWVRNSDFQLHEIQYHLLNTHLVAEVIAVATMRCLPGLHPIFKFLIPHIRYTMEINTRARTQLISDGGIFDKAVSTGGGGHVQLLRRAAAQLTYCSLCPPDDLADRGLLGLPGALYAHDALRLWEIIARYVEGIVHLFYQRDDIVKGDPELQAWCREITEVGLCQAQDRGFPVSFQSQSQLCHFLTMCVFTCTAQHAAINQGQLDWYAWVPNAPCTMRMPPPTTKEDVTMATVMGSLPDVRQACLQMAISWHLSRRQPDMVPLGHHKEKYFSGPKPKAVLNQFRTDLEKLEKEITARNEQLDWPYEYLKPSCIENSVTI
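Purified human 12hLO (150 nM final) in 25 mM Hepes, 0.01% Triton X-100, pH 7.0 was preincubated 15 min at room temperature with compound. Then 40 uM arachidonic acid was added, 30 min. Hydroperoxide was read by Fe-XO absorbance ratio 573/405 nm.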
TDP1 cell CPT: DT40-hTDP1 cell growth loss with CPT | chicken DT40 Tdp1-/-;hTDP1 cells + 20 nM CPT, ATP luminescence, 48 h | Potency, µM (titrated, usually from 46.2 µM), actives largely listed as inhibitors | hit rate 12% among 420,000; further: nearly all actives have a fitted effect of over 55% in size
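Cell growth measured by CellTiter-Glo luminescence after a minimum 48 h, 37 C compound exposure with 20 nM CPT in Tdp1-knockout DT40 cells stably expressing hTDP1, seeded 400/well; qHTS titration format.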
TDP1 cell noCPT: qHTS for Inhibitors of human tyrosyl-DNA phosphodiesterase 1 (TDP1): qHTS in cells in absence of CPT; Potency, µM (series often up to 46.2 µM), usual class: inhibitors; hit rate 15% among 420,000; AID 686978, 2013; DT40 Tdp1-/- hTDP1 cells, no CPT, ATP luminescence, 48 h; further: nearly all actives have a fitted effect of over 55% in size
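Chicken DT40 Tdp1-/- cells complemented with human TDP1, screened without camptothecin (DMSO vehicle only), 400 cells/well. Compounds pin-transferred, cells incubated at 37 °C for at least 48 hr. Growth read as ATP-dependent luminescence (CellTiter-Glo, 30 min at RT).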
HT1080 IDH1KD tx: kills HT-1080 cells with IDH1 knockdown | hit rate 2% among 360,000 | Potency, µM (highest dose often 46.1 µM), hits mostly cytotoxic | HT-1080 IDH1 knockdown viability, ATP luminescence, 48 h
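Knockdown cells (IDH1KD HT-1080) received compounds 2 h after plating at 750 cells/well and were kept 48 h at 37 °C in 5% FBS RPMI. A CellTiter-Glo luminescence read gave % activity for curve fitting.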
A number is an active result; 0 = inactive; ? = inconclusive; - = no result given; ! = not active in a repeat; [ ] = remark or other dose. Unless noted, the call rests on the fitted dose curve; in most records, active means well fitted curve in the direction sought with a large enough effect; inconclusive means small, poorly fitted or top-dose-only effect, or another doubt; inactive means no such curve, though single readings can be large; an effect the other way counts as inactive or inconclusive.

SMILES	IL1B secr inh	HT1080-NT tox	ALOX12 inh	TDP1 cell CPT	TDP1 cell noCPT	HT1080 IDH1KD tx
COC(=O)c1c(NC(=O)C2COc3ccccc3O2)sc2c1CCN(C(=O)OC)C2 (stereo not given)	?	0	0	16µM	21µM	0
CC(C)NS(=O)(=O)c1ccc(NC(=O)CCc2ncc(-c3ccc(F)cc3F)o2)cc1	-	-	0	-	-	-
CCOc1ccccc1CN1CCN(Cc2[nH]c3ccccc3c2C)CC1CCO (stereo not given)	0	0	0	?	14.6µM	?
Cc1cccc(N2CCN(C(=O)c3ccc4c(c3)CCN4S(C)(=O)=O)CC2)c1C	-51	0	0	13µM	?	0
CCn1c2ccccc2c2cc(CN3CCN(S(=O)(=O)Cc4ccccc4)CC3)ccc21	0	0	?	?	15µM	0
Cc1ccc(S(=O)(=O)N2C[C@H]3N(C(=O)OC(C)C)N(C(=O)OC(C)C)C[C@H](OC(=O)NC4CCCC4)[C@@]3(O)C2)cc1	?	0	0	?	20.6µM	0
Clc1ccc(-c2noc(CSc3nnc(Cc4cccs4)n3-c3ccccc3)n2)cc1	0	0	0	?	?	0
CCOc1ccccc1N(CC(=O)Nc1ccc(OC)cc1OC)S(=O)(=O)c1ccccc1	0	0	0	?	26µM	0
COc1ccc(CNC(=O)C(c2ccccc2F)N(C(=O)c2csnn2)C2CC2)cc1 (stereo not given)	0	0	0	21µM	?	0
CCn1c(=O)c(=O)[nH]c2cc(C(=O)N3CCN(C(=O)C4CC4)CC3)ccc21	-	-	0	-	-	-
Cc1cccc(OCCn2cnc(Cl)c2Cl)c1	-51.9	0	?	0	0	0
CCNc1nc(NCC)n2c(SC(C)C(=O)c3ccc(C)cc3)nnc2n1 (stereo not given)	0	0	0	?	13µM	0
CC1CC1CNC(=O)c1nccnc1N (stereo not given)	-	-	0	-	-	-
CCOC(=O)C1=C(COC(=O)/C=C/c2ccc(OC)cc2)NC(=O)NC1C (stereo not given)	0	0	0	9.2µM	21µM	?
CC(C(=O)NC1CCCC1)N1CCN(Cc2ccc(C(F)(F)F)cc2)CC1 (stereo not given)	-	-	0	-	-	-
Cc1ccc(OCCN2CCN(c3ncnc4scc(-c5ccccc5)c34)CC2)cc1	-	-	0	-	-	-
O=C(CN(c1ccccc1)S(=O)(=O)c1ccccc1)NCCSCc1ccco1	0	0	0	0	0	0
CCCCn1nc(NC(=O)c2cccs2)c2cc3cc(OC)ccc3nc21	0	?	0	18µM	23µM	?
Cc1ccc(S(=O)(=O)N2CCC3(CC2)SCC(=O)N3Cc2ccco2)cc1	-	-	14.1µM	-	-	-
O=C(NCCc1ccccc1)Nc1ccc(CN2CCOC2=O)cc1	-	-	0	-	-	-
O=C(Nc1ccccc1Cl)O/N=C/c1ccc(F)cc1	0	0	0	0	0	0
Cn1c(N2CCN(C(=O)NCc3ccccc3)CC2)nc2ccccc21	0	0	0	?	0	0
COc1cccc(C2=NOC(C(=O)NCc3ccccc3)C2)c1 (stereo not given)	0	?	0	5.17µM	4.61µM	?
CCCCN(C(=O)CSc1nnc(Nc2ccc(C)c(C)c2)s1)c1c(N)n(Cc2ccccc2)c(=O)[nH]c1=O	-77.0	0	0	18.4µM	?	?
CCc1ccc2oc(-c3ccc(NC(=O)CC(C)C)cc3)nc2c1	-	-	0	-	-	-
SMILES	IL1B secr inh	HT1080-NT tox	ALOX12 inh	TDP1 cell CPT	TDP1 cell noCPT	HT1080 IDH1KD tx
CN1CCc2c([nH]c3ccccc23)C12CCN(C(=O)c1cccs1)CC2	-	-	0	-	-	-
COc1ccc(Cc2nnc(SCC(=O)Nc3ccc(C)cc3C)[nH]c2=O)cc1	0	0	0	0	?	0
CCc1ccc2[nH]c(CSCC(=O)Nc3ccc(OC)c(Cl)c3)cc(=O)c2c1	-	-	0	-	-	-
CC(=O)Nc1ccc(-c2ccnc3c2CC(C(=O)NCc2cccc(Cl)c2)O3)cc1 (stereo not given)	0	?	0	3.7µM	2.3µM	1.6µM
CC(C)CNC(=O)CN1CCN(c2nc(C(F)(F)F)nc3ccccc23)CC1	-	-	0	-	-	-
Cc1ccsc1CN(C)C(=O)Cn1c(=O)c2c(ncn2C2CCCC2)n(Cc2ccccc2)c1=O	-	-	0	-	-	-
Cc1cc(C)c(NC(=O)COC(=O)C2CCCCC2)c(C)c1	0	0	0	0	0	0
CC1(c2ccccc2)NC(=O)N(CC(=O)Nc2ccc3c(c2)OCO3)C1=O (stereo not given)	0	0	0	0	0	0
O=C(NCCc1ccccc1)C1CCC(CNS(=O)(=O)c2cccc3cccnc23)CC1 (stereo not given)	0	0	0	16µM	23µM	0
O=C1NC2(C=Cc3c(ccc4ccccc34)O2)Oc2ccccc21 (stereo not given)	0	0	-	23.1µM	23.1µM	?
CC1CCc2nc(NC(=O)CSc3nc4ccccc4o3)sc2C1 (stereo not given)	0	?	0	?	18.4µM	?
COCCCOc1cc(NCc2ccccc2)c2ncn(C(C)C)c2c1	0	0	0	0	0	0
COc1cccc(C(=O)Nc2ccccc2-c2ccccc2)c1	0	0	?	0	?	0
O=C(N/N=C/c1cn(-c2ccccc2)nc1-c1cccnc1)c1cccnc1	?	0	0	0	0	0
CCNC(=O)c1cccc(Nc2nc(CN3CCOCC3)nc3sc4c(c23)CCCC4)c1	-	-	0	-	-	-
COc1ccc(N2C(=O)C(C)(C)C2c2c(O)ccc3ccccc23)cc1 (stereo not given)	0	0	?	21µM	16µM	0
Cc1ccc(N(C(=O)Cn2nnc(-c3ccccc3F)n2)C(C(=O)NC2CCCC2)c2ccncc2)cc1 (stereo not given)	0	0	0	?	?	0
COCCn1cnnc1SCC(=O)Nc1cc(OC)c([N+](=O)[O-])cc1C	0	0	0	0	0	0
O=C(NCCc1ccc(Cl)cc1)c1nc(-c2cccc(F)c2)c2cnccn12	-	-	0	-	-	-
CCCN(Cc1cccs1)C(=O)Nc1cc(Cl)ccc1OC	-	-	0	-	-	-
COc1nc(C(=O)N(C)CC(=O)NC(C)(C)C)cc2ccccc12	-	-	0	-	-	-
O=S(=O)(c1ccc(NC(=S)N/N=C/c2c3ccccc3cc3ccccc23)cc1)N1CCOCC1	0	?	?	2.6µM	3.7µM	?
CCOc1ccc(NC(=O)CN(c2ccccc2OCC)S(=O)(=O)c2ccccc2)cc1	-	-	0	?	18µM	-
Cc1sc2ccccc2[n+]1Cc1ccccc1	-	-	-	0.79µM	1.1µM	-
O=C(/C=C/c1cccc(F)c1)N(c1ccccn1)C1CCCCC1	0	0	0	13µM	?	0
CN(C)S(=O)(=O)c1cccc(NC(=O)c2ccc(N3CCOCC3)c([N+](=O)[O-])c2)c1	0	0	0	16µM	?	0
O=C1N(Cc2cccc(Cl)c2)C[C@@H]2C[C@@H](c3c[nH]c4ccccc34)N3CCC[C@@]123	0	?	?	?	14.6µM	0

Screening results as filed in PubChem BioAssay.
